These results are taken from article PMC4336329 (PLoS ONE, 2015).

The campaign covered roughly 310,000 compounds. About 14,000 (4.5%) showed an effect of 50% or more. The effect is printed as a negative number. The full list was thinned out, with strong results kept by preference.
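Further: peak tail current of the secondary pulse compared with the same well before compound.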

This test deals with human ether-à-go-go-related gene (hERG) potassium channel (human, UniProt Q12809). The test is described as follows: primary screen, population patch clamp on CHO cells stably expressing hERG; higher = less effect of the substance.
human ether-à-go-go-related gene (hERG) potassium channel, sequence (Q12809 whole entry, looked up): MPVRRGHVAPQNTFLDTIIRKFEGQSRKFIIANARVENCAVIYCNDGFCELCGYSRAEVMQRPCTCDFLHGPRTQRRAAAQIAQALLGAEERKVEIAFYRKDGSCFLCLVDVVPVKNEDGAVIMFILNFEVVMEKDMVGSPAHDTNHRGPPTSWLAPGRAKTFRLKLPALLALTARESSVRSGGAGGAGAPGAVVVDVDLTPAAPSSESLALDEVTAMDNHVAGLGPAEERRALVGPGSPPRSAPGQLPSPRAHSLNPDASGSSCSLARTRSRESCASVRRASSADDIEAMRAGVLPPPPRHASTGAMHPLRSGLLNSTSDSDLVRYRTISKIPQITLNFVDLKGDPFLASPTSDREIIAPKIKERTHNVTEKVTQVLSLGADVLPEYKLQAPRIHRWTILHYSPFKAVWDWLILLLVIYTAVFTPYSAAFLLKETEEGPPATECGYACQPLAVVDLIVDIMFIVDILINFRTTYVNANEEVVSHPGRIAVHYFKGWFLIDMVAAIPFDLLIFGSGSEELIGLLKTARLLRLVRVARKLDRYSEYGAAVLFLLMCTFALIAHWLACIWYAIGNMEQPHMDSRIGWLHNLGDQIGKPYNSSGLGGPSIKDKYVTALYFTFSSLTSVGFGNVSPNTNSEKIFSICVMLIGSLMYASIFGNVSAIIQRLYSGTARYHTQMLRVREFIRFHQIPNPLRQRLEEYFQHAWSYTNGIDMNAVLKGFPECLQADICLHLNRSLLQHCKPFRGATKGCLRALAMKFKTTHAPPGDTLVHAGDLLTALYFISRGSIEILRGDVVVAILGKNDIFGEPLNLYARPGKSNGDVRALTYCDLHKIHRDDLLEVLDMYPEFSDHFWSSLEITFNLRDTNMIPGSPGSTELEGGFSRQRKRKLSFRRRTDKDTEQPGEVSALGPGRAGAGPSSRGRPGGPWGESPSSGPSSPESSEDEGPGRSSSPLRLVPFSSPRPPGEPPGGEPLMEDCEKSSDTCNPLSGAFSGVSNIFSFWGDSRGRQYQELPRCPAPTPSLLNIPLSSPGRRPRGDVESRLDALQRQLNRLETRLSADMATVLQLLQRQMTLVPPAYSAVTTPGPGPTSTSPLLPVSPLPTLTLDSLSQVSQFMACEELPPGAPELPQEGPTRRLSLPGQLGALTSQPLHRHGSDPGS
`CCC1=C(C)CN(C(=O)NCCc2ccc(S(=O)(=O)NC(=O)NC3CCC(C)CC3)cc2)C1=O` (stereo not drawn): the “hERG current change (%, negative = inhibition) at 10uM” value came out at -13.5%.

As to `CCOC(=O)C(Cc1ccc(Cl)cc1Cl)c1ccno1` (stereo not drawn), the “hERG current change (%, negative = inhibition) at 10uM” value was 14.3%.

Turning to `COc1ccc(CCCc2nnc(SCC(=O)Nc3cc(C)ccc3C)o2)cc1`, the “hERG current change (%, negative = inhibition) at 10uM” value stood at 0.676%.

Take `COc1ccc(C(=O)Nc2c(N)nc(SCC(=O)Nc3ccc(NC(C)=O)cc3)[nH]c2=O)cc1`: the “hERG current change (%, negative = inhibition) at 10uM” value was 21.9%.

As for `O=C(Nc1cc(S(=O)(=O)N2CCCCC2)ccc1Cl)c1ccncc1`, the “hERG current change (%, negative = inhibition) at 10uM” value is reported as -50.2%.

Take `O=C(CN1CCN(Cc2ccccc2)CC1)N/N=C/c1ccc(Br)s1`: the “hERG current change (%, negative = inhibition) at 10uM” value was -60%.

Regarding `CCc1ccc(NC(=O)Cn2c(=O)n(CCC(=O)NC3CCN(Cc4ccccc4)CC3)c(=O)c3ccccc32)cc1`, the “hERG current change (%, negative = inhibition) at 10uM” value is given as 1.83%.

For `c1ccc(-n2cnc3cc(NCc4ccco4)ccc32)cc1`, the “hERG current change (%, negative = inhibition) at 10uM” value is -49.8%.

On to `O=C(Nc1nccs1)c1cc2c(s1)CCCCC2`, for which the “hERG current change (%, negative = inhibition) at 10uM” value is given as 6.98%.

For the compound `CCCc1[nH]nc2c1C(c1ccsc1)C(C#N)=C(N)O2` (stereo not drawn), the “hERG current change (%, negative = inhibition) at 10uM” value was -7.53%.

As for `CCn1cc(C(=O)N2CCc3ccccc32)c(=O)c2cc(S(=O)(=O)N3CC(C)CC(C)C3)ccc21` (stereo not drawn), the “hERG current change (%, negative = inhibition) at 10uM” value is reported as -43.8%.

As for `O=c1c2cc(N3CCOCC3)ccc2[nH]c(=S)n1Cc1ccco1`, the “hERG current change (%, negative = inhibition) at 10uM” value worked out at -25.1%.

For the compound `CC1CCN(CCCCOc2ccc(C(C)(C)C)cc2)CC1.O=C(O)C(=O)O`, the “hERG current change (%, negative = inhibition) at 10uM” value is reported as -59.6%.

With `COc1ccccc1N1CCN(C(=O)c2c(-c3c(Cl)cccc3Cl)noc2C)CC1`, the “hERG current change (%, negative = inhibition) at 10uM” value worked out at 2.17%.

For the compound `Cc1cccc(C)c1OCc1cc(C(=O)N2CCN(c3ccccc3)CC2C)no1` (stereo not drawn), the “hERG current change (%, negative = inhibition) at 10uM” value is reported as 7.3%.

On to `CCCCN(CCCC)CCNC(=O)c1cn(CC)c2ccc(S(=O)(=O)N3CCCC3)cc2c1=O`, for which the “hERG current change (%, negative = inhibition) at 10uM” value was -65.7%.

For `Cc1ccc(S(=O)(=O)n2nc(C)c(Br)c2C)c(C)c1C`, the “hERG current change (%, negative = inhibition) at 10uM” value is reported as 20.8%.

In the case of `Cc1ccccc1C(C(=O)NC1CCCCC1)N(C(=O)CNC(=O)c1ccco1)c1cccnc1` (stereo not drawn), the “hERG current change (%, negative = inhibition) at 10uM” value is reported as 6.3%.

With `CN(CCC(=O)Nc1cc(S(=O)(=O)N(C)C)ccc1Cl)CC(=O)Nc1ccc(F)cc1`, the “hERG current change (%, negative = inhibition) at 10uM” value is reported as -50.1%.

For the compound `O=C1CCC([N+](=O)[O-])C(c2ccc(Br)cc2)N1` (stereo not drawn), the “hERG current change (%, negative = inhibition) at 10uM” value worked out at 7.57%.

For `Cc1ccc2nc(-c3cccc(NC(=O)c4ccco4)c3)[nH]c2c1`, the “hERG current change (%, negative = inhibition) at 10uM” value was -30.7%.

For `CN1C(=O)C(=Cc2ccc(N3CCOCC3)c([N+](=O)[O-])c2)C(=O)N(C)C1=O`, the “hERG current change (%, negative = inhibition) at 10uM” value is on record as 11.4%.

Take `COC(=O)C1=C(c2ccc(OC(F)(F)F)cc2)C[C@@H]2CC[C@H]1N2C(=O)N1CCC(O)CC1`: the “hERG current change (%, negative = inhibition) at 10uM” value stood at -36.2%.

As for `Cc1ccc(-n2cc(CN3CCN(Cc4nccn4C)CC3)c(-c3cccc(C)c3)n2)cc1`, the “hERG current change (%, negative = inhibition) at 10uM” value is recorded as -62.7%.

`C/C(=N/NC(=O)CC(=O)N/N=C(\C)c1ccc([N+](=O)[O-])cc1)c1ccc([N+](=O)[O-])cc1`: the “hERG current change (%, negative = inhibition) at 10uM” value was found to be -28.8%.

With `Cc1ccccc1-c1nn(-c2ccccc2)cc1C(=O)NCC(c1ccco1)N1CCCC1` (stereo not drawn), the “hERG current change (%, negative = inhibition) at 10uM” value is listed as -14.3%.

With `COC(=O)c1ccc(OCC(O)CNC2CCCC2)cc1.Cl` (stereo not drawn), the “hERG current change (%, negative = inhibition) at 10uM” value was found to be 13.3%.

In the case of `COc1ccc(CNC(=O)COc2ccc([N+](=O)[O-])cc2)cc1`, the “hERG current change (%, negative = inhibition) at 10uM” value is -64.5%.

With `COc1cc2c(cc1OC)C(C)N(C(=O)C(NC(=O)c1ccccc1)C(C)C)CC2` (stereo not drawn), the “hERG current change (%, negative = inhibition) at 10uM” value is 7.1%.

As to `COc1ccc(C(=O)NCCc2nnc(SCC(=O)Nc3ccccc3C(C)C)n2C)cc1`, the “hERG current change (%, negative = inhibition) at 10uM” value was -13.3%.

Take `CC(C)c1cc(C(=O)O)n[nH]1`: the “hERG current change (%, negative = inhibition) at 10uM” value is given as 20.3%.

As for `CC(=O)N1CCC2(CC1)CC(=O)c1cc(OCC(=O)N3CCOCC3)ccc1O2`, the “hERG current change (%, negative = inhibition) at 10uM” value is listed as -10.6%.

For `O=C(c1cc(COc2ccc(F)c(F)c2)on1)N1CCOCC1`, the “hERG current change (%, negative = inhibition) at 10uM” value came to 5.02%.

For `O=C1CC(N(C(=O)c2ccco2)c2cccc(Cl)c2)C(=O)N1c1cccc(Cl)c1` (stereo not drawn), the “hERG current change (%, negative = inhibition) at 10uM” value was found to be -19.7%.

On to `Cc1cccc(C)c1OCc1cc(C(=O)N2CCC(c3ccncc3)CC2)no1`, for which the “hERG current change (%, negative = inhibition) at 10uM” value was -55.8%.

As to `O=S(=O)(c1ccc(Cl)cc1)N1CCC(c2nc3ccccc3[nH]2)CC1`, the “hERG current change (%, negative = inhibition) at 10uM” value is listed as 1.05%.

`CN(C)CCCN(C(=O)c1ccc(S(=O)(=O)N2CCCCCC2)cc1)c1nc2c(F)cccc2s1.Cl`: the “hERG current change (%, negative = inhibition) at 10uM” value is given as -66.2%.

With `COc1ccc(N2CCN(CCNC(=O)Nc3ccc(C)c(Cl)c3)CC2)cc1`, the “hERG current change (%, negative = inhibition) at 10uM” value is reported as 15.9%.

Turning to `c1ccc(-n2c(Cc3cccnc3)nc3cnccc32)cc1`, the “hERG current change (%, negative = inhibition) at 10uM” value was -50.5%.

Take `Cc1ccccc1NC(=O)Cn1nnc(S(=O)(=O)c2ccc(C(C)(C)C)cc2)c1N`: the “hERG current change (%, negative = inhibition) at 10uM” value is 4.35%.

On to `Cc1sc2ncnc(N3CCC(C(=O)Nc4ccc(Cl)c(Cl)c4)CC3)c2c1C`, for which the “hERG current change (%, negative = inhibition) at 10uM” value is -7.26%.

`COc1ccccc1NC(=O)CSc1nnc(-c2ccoc2C)n1C`: the “hERG current change (%, negative = inhibition) at 10uM” value was -1.59%.
